Of roughly 7,900 targets only a part is listed; those with a hit were picked by preference. About 0.6% of all pairs of compound and target were hits.
Experiments:
Experiment in all cases: log2 fold change, soluble protein after heating vs DMSO (PISA); higher = thermal stabilisation; K562 cells, 10 uM, 30 min; active = over 0.2 and 3.5 SD of the protein, either way, in both replicates (recomputed)
YWHAB = YWHAB (UniProt P31946)
Procedure, shortened: (§1)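 Soluble protein was defined as the supernatant after 21,000xg for 90 min. It came from K562 cells at 2×10^6 cells/mL given 10 μM compound for 30 min, heated in aliquots for 3 min across 48°C-58°C, pooled, and extracted in PBS with 0.5% NP-40 at 4°C, and was quantified by TMTpro 16plex LC-MS/MS with equalised channel sums. Thermal stability against control samples, from duplicates, is reported as log2 fold change.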

YWHAQ = YWHAQ (UniProt P27348)
Procedure, shortened: as §1

YWHAZ [1] = molecular target: YWHAZ (UniProt E7ESK7)
Procedure, shortened: as §1

YWHAZ [2] = molecular target: YWHAZ (UniProt P63104)
Chain of YWHAZ (UniProt P63104) (P63104 whole entry, looked up): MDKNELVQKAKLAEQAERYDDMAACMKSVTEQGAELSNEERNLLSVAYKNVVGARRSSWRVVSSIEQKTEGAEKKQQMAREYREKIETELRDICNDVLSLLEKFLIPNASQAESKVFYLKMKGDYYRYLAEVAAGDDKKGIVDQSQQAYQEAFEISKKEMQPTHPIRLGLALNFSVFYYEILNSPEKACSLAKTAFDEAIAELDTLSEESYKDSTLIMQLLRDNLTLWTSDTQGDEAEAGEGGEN
Procedure, shortened: as §1

YY1 = YY1 (UniProt P25490)
Chain of YY1 (P25490 whole entry, looked up): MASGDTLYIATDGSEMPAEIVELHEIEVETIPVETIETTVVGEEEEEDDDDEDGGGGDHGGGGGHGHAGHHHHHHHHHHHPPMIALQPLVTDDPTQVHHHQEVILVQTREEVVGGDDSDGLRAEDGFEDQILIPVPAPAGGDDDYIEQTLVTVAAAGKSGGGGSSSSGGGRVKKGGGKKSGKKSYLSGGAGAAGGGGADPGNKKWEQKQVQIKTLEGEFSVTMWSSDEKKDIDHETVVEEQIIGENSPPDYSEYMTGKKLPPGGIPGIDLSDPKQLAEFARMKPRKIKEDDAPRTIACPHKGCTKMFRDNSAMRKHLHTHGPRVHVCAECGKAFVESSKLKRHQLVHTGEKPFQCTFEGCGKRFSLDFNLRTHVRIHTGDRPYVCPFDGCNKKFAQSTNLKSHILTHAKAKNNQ
Procedure, shortened: as §1

ZADH2 = ZADH2 (UniProt Q8N4Q0)
Chain of ZADH2 (Q8N4Q0 whole entry, looked up): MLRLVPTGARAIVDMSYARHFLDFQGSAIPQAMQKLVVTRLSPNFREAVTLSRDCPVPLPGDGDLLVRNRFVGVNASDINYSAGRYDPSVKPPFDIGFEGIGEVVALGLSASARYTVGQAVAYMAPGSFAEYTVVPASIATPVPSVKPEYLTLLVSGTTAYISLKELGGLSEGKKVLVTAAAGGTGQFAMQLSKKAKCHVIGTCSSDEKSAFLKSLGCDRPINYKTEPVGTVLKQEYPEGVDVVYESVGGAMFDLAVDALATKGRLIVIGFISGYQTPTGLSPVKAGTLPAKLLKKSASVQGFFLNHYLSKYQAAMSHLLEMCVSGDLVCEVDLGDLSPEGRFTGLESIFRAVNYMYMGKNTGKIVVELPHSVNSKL
Procedure, shortened: as §1

ZBTB21 = ZBTB21 (UniProt Q9ULJ3)
Procedure, shortened: as §1

ZBTB43 = ZBTB43 (UniProt O43298)
Chain of ZBTB43 (O43298 whole entry, looked up): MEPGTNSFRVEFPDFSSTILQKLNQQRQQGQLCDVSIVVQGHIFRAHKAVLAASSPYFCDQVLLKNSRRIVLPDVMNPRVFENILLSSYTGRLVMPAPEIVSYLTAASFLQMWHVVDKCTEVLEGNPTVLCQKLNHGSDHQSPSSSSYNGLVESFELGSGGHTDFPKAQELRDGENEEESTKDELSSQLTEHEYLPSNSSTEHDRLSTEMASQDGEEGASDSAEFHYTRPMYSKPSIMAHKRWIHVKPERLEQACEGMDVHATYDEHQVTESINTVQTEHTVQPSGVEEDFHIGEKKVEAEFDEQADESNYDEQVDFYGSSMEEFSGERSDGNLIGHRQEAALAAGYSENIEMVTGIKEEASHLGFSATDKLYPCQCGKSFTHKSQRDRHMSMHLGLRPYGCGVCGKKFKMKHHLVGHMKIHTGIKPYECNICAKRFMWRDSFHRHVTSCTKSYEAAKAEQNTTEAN
Procedure, shortened: as §1

ZC3H18 = ZC3H18 (UniProt Q86VM9)
Procedure, shortened: as §1

ZC3H8 = ZC3H8 (UniProt Q8N5P1)
Procedure, shortened: as §1

ZC3HC1 = ZC3HC1 (UniProt Q86WB0)
Procedure, shortened: as §1

ZDHHC17 = ZDHHC17 (UniProt Q8IUH5)
Chain of ZDHHC17 (Q8IUH5 whole entry, looked up): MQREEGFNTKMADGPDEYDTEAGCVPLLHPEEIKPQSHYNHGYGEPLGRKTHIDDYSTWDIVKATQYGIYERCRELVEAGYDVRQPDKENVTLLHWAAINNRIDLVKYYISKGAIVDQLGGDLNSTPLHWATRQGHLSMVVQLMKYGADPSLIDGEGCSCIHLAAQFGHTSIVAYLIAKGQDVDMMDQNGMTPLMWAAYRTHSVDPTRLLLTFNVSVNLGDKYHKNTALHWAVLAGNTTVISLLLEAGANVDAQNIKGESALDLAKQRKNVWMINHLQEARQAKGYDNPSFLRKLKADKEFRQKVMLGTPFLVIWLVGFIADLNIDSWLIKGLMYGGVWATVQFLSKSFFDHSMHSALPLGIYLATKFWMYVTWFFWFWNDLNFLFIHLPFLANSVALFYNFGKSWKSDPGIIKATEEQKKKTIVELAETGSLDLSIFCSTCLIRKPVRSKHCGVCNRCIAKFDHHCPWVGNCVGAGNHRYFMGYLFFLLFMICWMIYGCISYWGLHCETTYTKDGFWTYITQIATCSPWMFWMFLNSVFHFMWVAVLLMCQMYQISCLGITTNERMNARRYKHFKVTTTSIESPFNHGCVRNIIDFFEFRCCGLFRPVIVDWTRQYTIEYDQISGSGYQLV
Procedure, shortened: as §1

ZDHHC20 = ZDHHC20 (UniProt Q5W0Z9)
Procedure, shortened: as §1

ZDHHC5 = ZDHHC5 (UniProt Q9C0B5)
Chain of ZDHHC5 (Q9C0B5 whole entry, looked up): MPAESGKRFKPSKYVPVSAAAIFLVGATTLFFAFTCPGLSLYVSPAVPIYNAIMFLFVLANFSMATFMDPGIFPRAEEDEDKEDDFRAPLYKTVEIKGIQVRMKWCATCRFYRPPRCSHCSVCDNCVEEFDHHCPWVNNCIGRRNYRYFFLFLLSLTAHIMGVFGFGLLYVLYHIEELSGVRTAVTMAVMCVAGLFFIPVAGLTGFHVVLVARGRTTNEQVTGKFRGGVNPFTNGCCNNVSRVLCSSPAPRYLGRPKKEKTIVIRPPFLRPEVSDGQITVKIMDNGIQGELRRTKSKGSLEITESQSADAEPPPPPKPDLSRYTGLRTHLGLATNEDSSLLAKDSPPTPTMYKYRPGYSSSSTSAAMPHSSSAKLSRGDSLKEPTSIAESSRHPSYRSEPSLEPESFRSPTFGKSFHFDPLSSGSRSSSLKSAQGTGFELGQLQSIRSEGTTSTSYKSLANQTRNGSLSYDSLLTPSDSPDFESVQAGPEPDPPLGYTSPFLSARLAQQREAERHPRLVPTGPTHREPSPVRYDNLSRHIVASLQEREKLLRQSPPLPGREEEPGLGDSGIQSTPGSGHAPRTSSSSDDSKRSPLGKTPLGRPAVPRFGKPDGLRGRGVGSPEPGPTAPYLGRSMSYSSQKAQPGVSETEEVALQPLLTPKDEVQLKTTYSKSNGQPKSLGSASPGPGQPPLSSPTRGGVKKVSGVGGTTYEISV
Procedure, shortened: as §1

ZDHHC7 isoform 2 = ZDHHC7 isoform 2 (UniProt Q9NXF8)
Chain of ZDHHC7 isoform 2 (Q9NXF8 whole entry, looked up, canonical isoform): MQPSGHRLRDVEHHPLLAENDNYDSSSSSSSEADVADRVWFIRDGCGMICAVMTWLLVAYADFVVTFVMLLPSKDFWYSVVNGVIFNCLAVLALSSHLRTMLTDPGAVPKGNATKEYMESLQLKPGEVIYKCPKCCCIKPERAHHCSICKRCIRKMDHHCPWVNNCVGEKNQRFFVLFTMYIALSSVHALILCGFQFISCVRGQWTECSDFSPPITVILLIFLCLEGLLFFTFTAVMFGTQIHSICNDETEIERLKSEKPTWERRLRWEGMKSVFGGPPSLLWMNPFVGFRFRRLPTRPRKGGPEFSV
Procedure, shortened: as §1

ZDHHC8 isoform 3 = ZDHHC8 isoform 3 (UniProt Q9ULC8)
Procedure, shortened: as §1

ZCCHC9 = ZCCHC9 (UniProt Q8N567)
Chain of ZCCHC9 (Q8N567 whole entry, looked up): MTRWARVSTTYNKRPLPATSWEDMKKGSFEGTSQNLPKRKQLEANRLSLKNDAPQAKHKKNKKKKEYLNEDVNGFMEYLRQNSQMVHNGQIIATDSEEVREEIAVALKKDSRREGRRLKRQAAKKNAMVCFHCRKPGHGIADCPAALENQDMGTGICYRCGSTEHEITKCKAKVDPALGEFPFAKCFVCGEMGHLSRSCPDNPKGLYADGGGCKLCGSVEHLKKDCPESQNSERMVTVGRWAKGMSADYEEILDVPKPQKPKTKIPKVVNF
Procedure, shortened: as §1

ZDHHC6 = ZDHHC6 (UniProt Q9H6R6)
Procedure, shortened: as §1

ZCCHC17 = ZCCHC17 (UniProt Q9NP64)
Chain of ZCCHC17 (Q9NP64 whole entry, looked up): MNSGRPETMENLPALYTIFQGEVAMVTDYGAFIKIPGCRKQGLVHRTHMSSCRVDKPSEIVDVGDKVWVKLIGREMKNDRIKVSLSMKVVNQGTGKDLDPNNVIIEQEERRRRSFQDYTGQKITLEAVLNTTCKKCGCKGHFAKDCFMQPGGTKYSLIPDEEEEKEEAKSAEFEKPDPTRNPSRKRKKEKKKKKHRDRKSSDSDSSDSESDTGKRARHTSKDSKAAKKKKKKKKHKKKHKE
Procedure, shortened: as §1

ZBTB17 isoform 2 = ZBTB17 isoform 2 (UniProt Q13105)
Chain of ZBTB17 isoform 2 (Q13105 whole entry, looked up, canonical isoform): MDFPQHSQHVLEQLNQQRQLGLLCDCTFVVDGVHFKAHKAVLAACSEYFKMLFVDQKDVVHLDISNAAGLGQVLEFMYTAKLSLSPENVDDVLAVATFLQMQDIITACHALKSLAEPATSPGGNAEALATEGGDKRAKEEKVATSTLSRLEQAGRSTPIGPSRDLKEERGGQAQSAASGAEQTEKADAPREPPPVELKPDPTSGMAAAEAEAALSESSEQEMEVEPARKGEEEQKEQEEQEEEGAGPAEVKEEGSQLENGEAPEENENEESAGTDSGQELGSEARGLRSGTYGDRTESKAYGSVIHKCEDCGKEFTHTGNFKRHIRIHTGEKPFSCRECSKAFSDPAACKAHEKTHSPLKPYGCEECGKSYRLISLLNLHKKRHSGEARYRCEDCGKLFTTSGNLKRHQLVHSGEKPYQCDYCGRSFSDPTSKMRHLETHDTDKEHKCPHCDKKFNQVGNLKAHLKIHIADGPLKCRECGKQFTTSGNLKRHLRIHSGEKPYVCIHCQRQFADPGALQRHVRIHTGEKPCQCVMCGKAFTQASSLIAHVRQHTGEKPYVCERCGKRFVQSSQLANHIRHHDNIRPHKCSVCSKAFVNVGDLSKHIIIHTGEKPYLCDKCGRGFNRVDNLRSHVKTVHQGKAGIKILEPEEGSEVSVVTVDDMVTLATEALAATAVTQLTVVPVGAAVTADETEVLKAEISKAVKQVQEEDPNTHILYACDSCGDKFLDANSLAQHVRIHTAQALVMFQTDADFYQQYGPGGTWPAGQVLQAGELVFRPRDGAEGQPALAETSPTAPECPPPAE
Procedure, shortened: as §1

Measured: log2 fold change

Chain of YWHAB (P31946 whole entry, looked up): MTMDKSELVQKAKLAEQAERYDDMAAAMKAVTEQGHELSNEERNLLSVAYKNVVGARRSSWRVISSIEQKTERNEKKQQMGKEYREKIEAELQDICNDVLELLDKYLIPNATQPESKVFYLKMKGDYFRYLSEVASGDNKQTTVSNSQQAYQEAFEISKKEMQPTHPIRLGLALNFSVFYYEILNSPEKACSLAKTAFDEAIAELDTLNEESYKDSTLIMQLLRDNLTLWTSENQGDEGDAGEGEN

Cc1cc(SCc2sc(-c3ccc(C(F)(F)F)cc3)nc2C)ccc1OCC(=O)O
inactive: YWHAB 0.005 | YWHAQ 0.119 | YWHAZ [1] -0.02 | YWHAZ [2] 0.012 | YY1 0.002 | ZADH2 -0.027 | ZBTB21 0.043 | ZBTB43 0.041 | ZC3H18 -0.034 | ZC3H8 -0.039 | ZC3HC1 0.199 | ZDHHC17 -0.04 | ZDHHC20 -0.249 | ZDHHC5 -0.03 | ZDHHC7 isoform 2 -0.075 | ZDHHC8 isoform 3 0.031

Cc1ccc(NC(=O)c2cccc(N(C)C)c2)cc1NC(=O)c1ccc(O)cc1
inactive: YWHAB -0.008 | YWHAQ -0.023 | YWHAZ [1] 0.082 | YWHAZ [2] 0.011 | YY1 -0.012 | ZADH2 -0.047 | ZBTB21 0.101 | ZBTB43 0.141 | ZC3H18 -0.02 | ZC3H8 0.03 | ZC3HC1 -0.209 | ZCCHC9 0.062 | ZDHHC17 0.01 | ZDHHC20 0.085 | ZDHHC5 -0.007 | ZDHHC7 isoform 2 0.014

CC(=O)c1cnc2ccc(-c3cc(Cl)c(O)c(Cl)c3)nc2c1N[C@H]1CC[C@H](CN(C)C)CC1
inactive: YWHAB -0.019 | YWHAQ 0.118 | YWHAZ [1] -0.081 | YWHAZ [2] 0.06 | YY1 -0.084 | ZADH2 -0.131 | ZBTB43 0.008 | ZC3H18 -0.155 | ZC3H8 0.006 | ZC3HC1 -0.165 | ZCCHC9 0.143 | ZDHHC17 -0.007 | ZDHHC20 0.026 | ZDHHC5 -0.049 | ZDHHC7 isoform 2 -0.017
active: ZBTB21 -0.42

O=C(Nc1nc2ccccc2n1CCN1CCOCC1)c1cccc([N+](=O)[O-])c1 [IRAK-1-4 Inhibitor I]
inactive: YWHAB 0.127 | YWHAQ 0.084 | YWHAZ [1] 0.005 | YWHAZ [2] 0.105 | YY1 -0.026 | ZADH2 0.036 | ZBTB21 0.006 | ZBTB43 -0.043 | ZC3H18 -0.036 | ZC3H8 -0.098 | ZC3HC1 -0.017 | ZCCHC9 -0.085 | ZDHHC17 -0.008 | ZDHHC20 -0.044 | ZDHHC5 -0.043 | ZDHHC7 isoform 2 0 | ZDHHC8 isoform 3 -0.049

Oc1cc(-c2nc(-c3ccccc3)[nH]c2-c2ccncc2)ccc1Cl
inactive: YWHAB -0.02 | YWHAQ 0.284 | YWHAZ [1] -0.068 | YWHAZ [2] 0.096 | YY1 -0.053 | ZADH2 0.121 | ZBTB21 -0.067 | ZBTB43 -0.064 | ZC3H18 0.015 | ZC3H8 -0.076 | ZC3HC1 0.024 | ZCCHC9 -0.271 | ZDHHC17 0.002 | ZDHHC20 -0.232 | ZDHHC5 0.01 | ZDHHC7 isoform 2 0.026

O=C(CCCCCCNC(=O)c1cnc(N(c2ccccc2)c2ccccc2Cl)nc1)NO [citarinostat]
inactive: YWHAB 0.001 | YWHAQ 0.02 | YWHAZ [1] -0.053 | YWHAZ [2] -0.013 | YY1 0.121 | ZADH2 0.106 | ZBTB43 -0.173 | ZC3H18 0.028 | ZC3H8 -0.059 | ZC3HC1 0.125 | ZCCHC9 -0.161 | ZDHHC17 -0.17 | ZDHHC20 -0.028 | ZDHHC5 -0.022 | ZDHHC6 0.149 | ZDHHC7 isoform 2 -0.037

Cn1cc(-c2ccc3c(c2)CCN3C(=O)Cc2cccc(C(F)(F)F)c2)c2c(N)ncnc21
inactive: YWHAB 0.005 | YWHAQ 0.124 | YWHAZ [1] 0.102 | YWHAZ [2] 0.052 | YY1 0.004 | ZADH2 0.04 | ZBTB21 0.122 | ZBTB43 0.023 | ZC3H18 -0.03 | ZC3H8 -0.084 | ZC3HC1 0.014 | ZCCHC9 -0.074 | ZDHHC17 0.018 | ZDHHC20 -0.036 | ZDHHC5 -0.02 | ZDHHC7 isoform 2 -0.088

C/C(=N\NC(=O)c1cccc(S(=O)(=O)N2CCOCC2)c1)c1cc(Cl)ccc1O
inactive: YWHAB 0.005 | YWHAQ 0.204 | YWHAZ [1] -0.037 | YWHAZ [2] 0.061 | YY1 0.072 | ZBTB21 0.068 | ZBTB43 0.02 | ZC3H18 0.01 | ZC3H8 -0.128 | ZC3HC1 0.199 | ZCCHC9 -0.224 | ZDHHC17 -0.004 | ZDHHC20 -0.048 | ZDHHC5 0.003 | ZDHHC7 isoform 2 0.057
active: ZADH2 0.372

CS(=O)(=O)CCNCc1ccc(-c2ccc3ncnc(Nc4ccc(OCc5cccc(F)c5)c(Cl)c4)c3c2)o1 [lapatinib]
inactive: YWHAB -0.016 | YWHAQ 0.219 | YWHAZ [1] -0.051 | YWHAZ [2] 0.197 | YY1 -0.023 | ZADH2 -0.049 | ZBTB21 0.032 | ZC3H18 0.111 | ZC3H8 0 | ZC3HC1 0 | ZCCHC9 0.028 | ZDHHC17 -0.022 | ZDHHC20 0.063 | ZDHHC5 -0.072 | ZDHHC6 -0.031 | ZDHHC7 isoform 2 0.034

Cn1cncc1[C@@](N)(c1ccc(Cl)cc1)c1ccc2c(c1)c(-c1cccc(Cl)c1)cc(=O)n2C [tipifarnib]
inactive: YWHAB 0.059 | YWHAQ -0.112 | YWHAZ [1] 0.127 | YWHAZ [2] -0.123 | YY1 0.009 | ZADH2 -0.053 | ZBTB21 -0.02 | ZC3H18 0.111 | ZC3H8 0.043 | ZC3HC1 -0.183 | ZCCHC9 0.113 | ZDHHC17 0.032 | ZDHHC20 -0.014 | ZDHHC5 0.013 | ZDHHC6 0.086 | ZDHHC7 isoform 2 -0.047

CCCS(=O)(=O)Nc1ccc(F)c(C(=O)c2c[nH]c3ncc(-c4ccc(Cl)cc4)cc23)c1F [vemurafenib]
inactive: YWHAB 0.021 | YWHAQ 0.284 | YWHAZ [2] 0.037 | YY1 0.03 | ZADH2 0 | ZBTB21 -0.032 | ZBTB43 0.044 | ZC3H18 -0.025 | ZC3H8 -0.071 | ZC3HC1 0.09 | ZCCHC17 -0.396 | ZCCHC9 -0.11 | ZDHHC17 0.016 | ZDHHC20 0.049 | ZDHHC5 -0.021 | ZDHHC7 isoform 2 -0.016

CCn1c(C(=O)N(C2CC2)C2CC2)cc2c3c(ncn3C)c(Nc3cc(C)n(C)n3)nc21
inactive: YWHAB 0.027 | YWHAQ 0.039 | YWHAZ [2] 0.017 | YY1 0.044 | ZADH2 0.154 | ZBTB17 isoform 2 0.005 | ZBTB21 -0.038 | ZBTB43 -0.033 | ZC3H18 0.018 | ZC3H8 -0.034 | ZC3HC1 -0.059 | ZCCHC9 0.003 | ZDHHC17 -0.061 | ZDHHC20 -0.023 | ZDHHC5 -0.012 | ZDHHC7 isoform 2 0.011

CS(=O)(=O)c1ccc(-c2cnc(N)c(C(=O)Nc3ccccc3)n2)cc1
inactive: YWHAB 0.017 | YWHAQ -0.013 | YWHAZ [2] -0.017 | YY1 -0.061 | ZADH2 -0.063 | ZBTB17 isoform 2 -0.013 | ZBTB21 0.048 | ZBTB43 0.021 | ZC3H18 -0.056 | ZC3H8 0 | ZC3HC1 0.066 | ZCCHC17 -0.069 | ZCCHC9 0.1 | ZDHHC17 -0.005 | ZDHHC20 0.067 | ZDHHC5 0.129

CCn1cc(-c2ccnc3[nH]c(-c4cccc(CN(C)C)c4)cc23)c(-c2ccc(NC(=O)N(C)C)cc2)n1
inactive: YWHAB 0.014 | YWHAQ 0.143 | YWHAZ [2] -0.042 | YY1 0.002 | ZADH2 0.13 | ZBTB21 -0.073 | ZBTB43 0.028 | ZC3H18 0.068 | ZC3H8 0.092 | ZC3HC1 -0.125 | ZCCHC9 0.201 | ZDHHC17 -0.018 | ZDHHC20 -0.016 | ZDHHC5 -0.002 | ZDHHC6 -0.292 | ZDHHC7 isoform 2 -0.363

CCN(CC)Cc1ccc2cc(COC(=O)Nc3ccc(C(=O)NO)cc3)ccc2c1 [givinostat]
inactive: YWHAB -0.026 | YWHAQ -0.039 | YWHAZ [2] -0.001 | YY1 0.02 | ZADH2 -0.066 | ZBTB17 isoform 2 -0.011 | ZBTB21 -0.045 | ZBTB43 -0.006 | ZC3H18 0.106 | ZC3H8 -0.106 | ZC3HC1 0.031 | ZCCHC9 0.038 | ZDHHC17 0.113 | ZDHHC20 -0.167 | ZDHHC5 -0.001 | ZDHHC7 isoform 2 0.011

CN(C)CC(=O)Nc1ccc2[nH]c(=O)c3ccccc3c2c1
inactive: YWHAB -0.033 | YWHAQ 0.16 | YWHAZ [2] 0.009 | YY1 -0.047 | ZADH2 0.02 | ZBTB21 0.018 | ZBTB43 -0.07 | ZC3H18 -0.039 | ZC3H8 -0.047 | ZC3HC1 0.089 | ZCCHC17 -0.059 | ZCCHC9 -0.125 | ZDHHC17 -0.005 | ZDHHC20 -0.026 | ZDHHC5 -0.032 | ZDHHC7 isoform 2 0.057

CN1CCN(c2nc(C3=C(c4c[nH]c5ccccc45)C(=O)NC3=O)c3ccccc3n2)CC1 [sotrastaurin]
inactive: YWHAB 0.031 | YWHAQ -0.043 | YWHAZ [2] -0.01 | YY1 -0.092 | ZADH2 -0.015 | ZBTB17 isoform 2 0.03 | ZBTB21 0.022 | ZBTB43 0.027 | ZC3H18 -0.11 | ZC3H8 0.025 | ZC3HC1 -0.178 | ZCCHC17 -0.095 | ZCCHC9 0.243 | ZDHHC17 0.099 | ZDHHC20 0.015 | ZDHHC5 -0.069

From the supplement of paper PMC10849652
